PubChem BioAssay AID1159580 (chemical genetic matrix, 2015)
About 2,000 (36%) of roughly 5,500 compounds were called active. Roughly 18% stayed inconclusive and do not appear here. Rule as the data show it: active = normalized growth mostly below about 0.91 (no sharp cut-off); inconclusive = no clear call, values can overlap the other calls; inactive = mostly above about 0.92. The list shows a part of the results.

Assay: chemical genetic growth profiling, strain panel (AID 1159580);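 also: tested at 20 µM; growth read once vehicle control cultures reached saturation at 30 °C; 1 = growth at the plate median or of vehicle wells; lower values mean less growth of the strain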
Details: S. cerevisiae deletion strains, growth OD

Measured: normalized growth

COc1ccc2c(c1)c(CC(=O)O)c(C)n2C(=O)c1ccccc1
inactive: locus YAL040C, strain CLN3, stronger effect = lower value 1.03 | locus YDR150W, strain NUM1, stronger effect = lower value 0.99 | locus YDR363W, strain ESC2, stronger effect = lower value 1.04 | locus YER002W, strain NOP16, stronger effect = lower value 1 | locus YGR078C, strain PAC10, stronger effect = lower value 1.03 | locus YGR229C, strain SMI1, stronger effect = lower value 1.02 | locus YNL153C, strain GIM3, stronger effect = lower value 0.986 | locus YNL175C, strain NOP13, stronger effect = lower value 1.02 | locus YNL197C, strain WHI3, stronger effect = lower value 1.01 | locus YNL224C, strain SQS1, stronger effect = lower value 1.02 | locus YOR083W, strain WHI5 (second series), stronger effect = lower value 1.03 | locus YPL055C, strain LGE1, stronger effect = lower value 1 | locus YPL241C, strain CIN2, stronger effect = lower value 0.998
